# Six1-Eya2 blk – Six1/Eya2 interaction inhibition. Q15475+O00167. AlphaScreen GST-Six1/His-Eya2 binding, biochemical; hits give low values. activity change, % (test concentration not listed). hit rate 0.56% among 360,000; in the data active = activity change below about -65%; inconclusive = mostly about -30% to -63%; also: % is scaled to controls: 0 for no effect and ±100 for the full control effect
# Target sequence (O00167 whole entry, looked up): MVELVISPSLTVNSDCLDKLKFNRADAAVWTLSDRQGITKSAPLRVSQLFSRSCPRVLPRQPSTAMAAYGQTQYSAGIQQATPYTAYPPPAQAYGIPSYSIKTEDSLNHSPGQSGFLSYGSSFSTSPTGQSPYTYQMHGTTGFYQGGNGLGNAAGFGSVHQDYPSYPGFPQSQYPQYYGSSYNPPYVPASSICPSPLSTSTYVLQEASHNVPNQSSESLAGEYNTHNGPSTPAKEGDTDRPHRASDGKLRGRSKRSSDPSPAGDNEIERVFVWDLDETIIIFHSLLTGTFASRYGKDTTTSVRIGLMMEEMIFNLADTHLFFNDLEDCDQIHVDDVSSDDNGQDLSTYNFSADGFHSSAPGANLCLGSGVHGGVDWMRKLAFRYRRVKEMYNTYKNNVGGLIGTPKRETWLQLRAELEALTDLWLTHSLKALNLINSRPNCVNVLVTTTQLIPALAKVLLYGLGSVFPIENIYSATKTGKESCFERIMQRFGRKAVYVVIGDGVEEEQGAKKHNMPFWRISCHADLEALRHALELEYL
# Target sequence (Q15475 whole entry, looked up): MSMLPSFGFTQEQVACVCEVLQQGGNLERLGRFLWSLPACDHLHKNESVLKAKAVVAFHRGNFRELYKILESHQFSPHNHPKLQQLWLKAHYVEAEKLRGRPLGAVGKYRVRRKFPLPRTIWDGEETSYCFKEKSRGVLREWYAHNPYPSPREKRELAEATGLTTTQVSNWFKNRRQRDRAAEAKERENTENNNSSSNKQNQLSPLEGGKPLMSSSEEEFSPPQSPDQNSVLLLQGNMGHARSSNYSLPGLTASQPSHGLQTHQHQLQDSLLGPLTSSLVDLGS
#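 GST-Six1 + His-Eya2 (5X stock: 250/500 nM); Tris pH 8.0, 300 mM NaCl, 0.05% BSA, 0.02% Tween 20; GSH donor/Ni acceptor beads; 1 h 37 °C dark; AlphaScreen readout.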
# CtBP-E1A blk – CtBP/E1A binding inhibition | AlphaScreen GST-E1A/His-CtBP binding, 1536-well; hits give low values | activity change, % (concentration not given with the values) | hit rate 0.49% among 340,000; in the data active = activity change below about -65%; inconclusive = mostly about -30% to -63%; also: % is scaled to controls: 0 for no effect and ±100 for the full control effect
#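 In 5 uL wells, 23 nL compound meets equimolar GST-E1A and His-CtBP (5X stock 125 nM each) for 2 h, 37 °C. Beads (5X, 50 ug/mL) then 1 h, 37 °C, dark.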
# G9a inh – G9a (human) methyltransferase inhibition | G9a H3K9 monomethylation, AlphaScreen, 2 h | Potency, µM (series often up to 102 µM), for inactives: at the top dose activity, negative = inhibition, usual class: inhibitors | hit rate 8.8% among 350,000 | AID 504332; also: potency is read from the fitted curve at half-maximal effect; % is scaled to controls: 0 for no effect and ±100 for the full control effect; nearly all actives have a fitted effect of over 75% in size
#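 Signal arises when biotinylated H3K9 peptide, once monomethylated, bridges streptavidin donor and antibody-captured acceptor beads. Enzyme at 20 nM was preincubated 15 min with test compounds; peptide 500 nM and SAM 20 uM then reacted for 2 h.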
# HP1b chromo inh – HP1-beta chromodomain-methylated histone interaction inhibition; P83916; AlphaScreen HP1-beta / biotin-H3K9me3 peptide binding; Potency, µM (titrated, usually from 114 µM), without a hit: at the highest dose activity change, negative = inhibition, actives largely listed as inhibitors; hit rate 0.56% among 390,000; also: potency is read from the fitted curve at half-maximal effect; nearly all actives have a fitted effect of over 70% in size
#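 Compound inhibition of the preformed complex between 50 nM HP1-beta and 50 nM biotinylated H3K9me3 peptide was read by AlphaScreen. Buffer was PBS pH 7.4 with 0.01% Tween-20. Incubations ran 30 min at room temperature, with 10 ug/mL donor/acceptor beads.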
# JMJD2A Tudor – JMJD2A Tudor domain (human) inhibition; Potency, µM (series often up to 114 µM), without a hit: at the highest dose activity change, negative = inhibition, actives largely listed as inhibitors; AlphaScreen JMJD2A-Tudor / H3K4me3 peptide binding; AID 504339; hit rate 4.4% among 390,000; O75164; also: potency is read from the fitted curve at half-maximal effect; % is scaled to controls: 0 for no effect and ±100 for the full control effect; nearly all actives have a fitted effect of over 50% in size
# BAZ2B inh – inhibitors of human BAZ2B bromodomain; hit rate 4.4% among 360,000; Potency, µM (series often up to 114 µM), for the others: at the top dose activity change, negative = inhibition, most hits filed as inhibitors; Q9UIF8; AlphaScreen BAZ2B-H3K14Ac peptide displacement; AID 504333; also: potency is read from the fitted curve at half-maximal effect; % is scaled to controls: 0 for no effect and ±100 for the full control effect; nearly all actives have a fitted effect of over 60% in size
#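 AlphaScreen displacement of biotin-H3(5-23)K14Ac peptide (50 nM final) from BAZ2B (50 nM final) in PBS pH 7.4, 0.01% Tween-20; complex preformed 30 min RT, then compounds (top 110 uM) 30 min RT, beads 20 min dark.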
# Starred values were filed as active, the others as inactive; ? = inconclusive; nt = not tested or not shown; ! = a repeat was not active; [ ] = dose if it differs, or a comment. Shown are actives, neighbours in structure and some others; about 10% of the full set was active somewhere. Unless noted, calls follow the shape of the dose curve; as a rule, active = well fitted inhibition curve with a large enough effect; inconclusive = small, poorly fitted or top-dose-only effect; inactive = no such curve, though single readings can be large or run the other way.
SMILES,Six1-Eya2 blk,CtBP-E1A blk,G9a inh,HP1b chromo inh,JMJD2A Tudor,BAZ2B inh
Cc1cc(O)c(/C=N/c2ccccn2)c(=O)o1,-1,-2,14µM*,19%,79µM*,?
COc1ccc(CCNC(=O)CSCc2nc(-c3ccc(OC)c(OC)c3)oc2C)cc1OC,nt,nt,-4%[59 µM],21%,-20%,?
CCOc1ccc(C2CC(=O)n3nc(-c4ccc(C)cc4)nc3S2)cc1OC (centres undefined),nt,nt,-23%[59 µM],51%,1%,-1%
Cc1ccc(C(=O)Nc2ccc3c(c2)OCO3)cc1,-5,-16,?,-4%,-34%,-36%
O=C(N/N=C/C=C/c1ccco1)C(O)c1ccccc1 (centres undefined),-7,0,nt,-6%,56µM*,nt
O=C(NC(=S)Nn1cnc2c(cnn2-c2ccccc2)c1=O)c1ccc(Cl)cc1,-10,-8,45µM*,1%,-31%,10%
COc1ccc(/C=C/C(=O)N2CCN(c3ccccc3)CC2)cc1S(=O)(=O)N1CCOCC1,-2,-9,4%,11%,-12%,-26%
Cc1ccc(-c2csc(NC(=O)c3ccco3)n2)cc1C,-15,-11,nt,12%,-28%,4%
Cc1nnc(NC(=O)c2nc(S(=O)(=O)Cc3ccccc3)ncc2Cl)s1,-9,-6,40µM*,29%[57 µM],32µM*,50µM*!
CN(CCOc1ccc(Br)cc1)C(=O)CNC(=O)c1ccc2ccccc2c1,-4,1,2%,22%,-10%,-14%
Cc1cc2c(s1)c(/C=N/O)c(C(=O)NCc1ccccc1F)n2C,nt,nt,nt,nt,-31%,nt
CCN1CCN(c2cc(=O)n(C3CCCCC3)c(=O)[nH]2)CC1,5,1,50µM*,58%,8%,11%
CC(NS(=O)(=O)c1ccc(Cl)cc1)C(=O)N1CCOCC1 (centres undefined),4,1,1%,15%,0%,3%
Cc1cc(C(=O)CN2C(=O)NC3(CCCCC3)C2=O)c(C)n1-c1ccc2c(c1)OCO2,0,-11,12%[59 µM],?,56µM*,?
COc1cc(/C=C2\CC/C(=C\c3cc(OC)c(OC)c(OC)c3)C2=O)cc(OC)c1OC,6,-10,3%[59 µM],-9%,?,-10%
COc1ccc(C(=O)CN2C3=NCCCN3c3ccccc32)cc1OC,6,3,45µM*,10%,-12%,-6%
O=C(O)c1ccc(NC(=S)NC(=O)c2ccc(-c3ccc(Br)cc3)o2)cc1,6,-10,40µM*,56µM*,16µM*,40µM*
CN(C)CC(C)(C)CNC(=O)C1CCN(CCCc2ccccc2)CC1,4,5,?,-15%,56µM*,-10%
O=c1c(-c2ccco2)nc2ccccc2n1C(CCc1ccccc1)c1nc2ccccc2[nH]1 (centres undefined),-21,-5,nt,nt,nt,nt
Cc1c(C(=O)NCc2ccc(Cl)cc2)sc2nc3n(c(=O)c12)CCCC3,nt,nt,11µM*,115%,9%,-23%
CCCCC(Sc1nc2cc3c(cc2c(=O)n1CCCC(=O)NCc1ccc2c(c1)OCO2)OCO3)C(=O)OCC (centres undefined),nt,nt,5%[59 µM],29%,-5%,-3%
CN(c1ccc(C(=O)N2CCOCC2)cc1[N+](=O)[O-])C1CCCCC1,-9,-20,?,-8%,-32%,50µM*
COc1ccc(CNc2nc3c(-c4cccc(C)c4)nnn3c3ccccc23)cc1,nt,nt,-6%[59 µM],26%,-4%,1%
Cc1ccc2c(c1)nnn2C1CCN(CC(=O)c2ccc(Cl)cc2)CC1,-3,-1,45µM*,13%,-15%,-19%
COc1ccc(CN2CCC2(C)C(=O)Nc2cccc(NS(C)(=O)=O)c2)c2ccccc12 (centres undefined),-14,-16,nt,nt,nt,nt
SMILES,Six1-Eya2 blk,CtBP-E1A blk,G9a inh,HP1b chromo inh,JMJD2A Tudor,BAZ2B inh
Cc1ccc(C)c(Oc2coc3cc(OCC(=O)Nc4ccccc4C(C)C)ccc3c2=O)c1,nt,nt,24%[59 µM],nt,nt,-5%
CSc1ccccc1C(=O)N1CCCC(CCC(=O)NCc2ccc(F)c(F)c2)C1 (centres undefined),25,0,1%,27%,-12%,-19%
NC(CO)C(=O)NNCc1ccc(O)c(O)c1O (centres undefined),-5,?,1.4µM*,?,10µM*,4.5µM*
COc1cc2nc(N3CCNCC3)nc(N)c2cc1OC,-2,-12,?,?,?,-1%
CCNC(=S)N(CCc1c(C)[nH]c2ccc(Cl)cc12)Cc1ccco1,-23,0,?,-10%,-30%,nt
C/C=C/c1ccc(OCCOc2ccc(C=O)cc2)c(OC)c1,12,13,57%[59 µM],58%,14%,10%
Cc1ccc(C)c(N2CCN(C(=O)c3ccc(Cn4c(=S)[nH]c5ccc(N6CCOCC6)cc5c4=O)cc3)CC2)c1,-4,0,40µM*,31%,-11%,?
Cc1ncsc1C(=O)Nc1cccc(C(F)(F)F)c1,2,6,7%,23%,3%,3%
CNc1ccc(/C=C\CCCO)cn1,6,-5,nt,nt,nt,nt
Cc1cc(C(=O)Nc2ccccc2)oc(=O)c1,4,-8,nt,30%,-8%,-4%
c1ccc2c(NCCN3CCOCC3)nc(-c3ccoc3)nc2c1,nt,nt,-4%[0.501 µM],nt,nt,nt
Cc1ccc(CCNC(=O)c2c(C)oc3ncnc(N4CCOCC4)c23)cc1,nt,nt,2%[59 µM],42%,-2%,13%[57.1 µM]
CCN(CC)C(=O)CC(c1ccc(F)cc1)c1ccco1 (centres undefined),-4,5,14µM*,20%,-7%,-26%
S=C(NCc1ccccc1)C(=S)NCc1ccccc1,?,?,nt,?,35µM*,nt
Cc1ccc(C#CC[N+]2(CC#Cc3ccc(C)cc3)CCCCC2)cc1,3,-10,89µM*,22%,-23%,4%
CC(C)OCCOc1ccc2oc(-c3ccco3)cc(=O)c2c1,-6,-2,-3%[59 µM],?,?,56µM*
Cn1c(SCC(=O)Nc2ccc(Cl)cc2F)nnc1-c1ccco1,9,0,45µM*,-14%,-13%,-12%
COc1ccc(-n2sc3ccccc3c2=O)cc1,-2,-3,nt,nt,nt,nt
C/C(=N\N=C1\NC(=O)C(CC(=O)NCc2ccccc2)S1)C(C)C (centres undefined),8,0,18%,24%,0%,-16%
Cc1nn(C(C)C)c(C)c1CN1CCN(Cc2ccsc2)C(CCO)C1 (centres undefined),9,-7,2%,20%,-11%,-1%
O=C(Nc1ccc(C(F)(F)F)cc1)N1CCC(N2CCCCC2)CC1,nt,nt,-2%[59 µM],22%,-12%,-3%
O=C(C[n+]1cc(-c2ccccc2)n2c1CCCCC2)c1ccc(Cl)cc1,0,3,-9%[59 µM],44%,3%,-3%
